From PubChem BioAssay
The full list was thinned out, with hits kept by preference.
TDP-43 tox inh = qHTS of TDP-43 Inhibitors: NCGC Sytravon Library Screen | yeast TDP-43 toxicity rescue, BacTiter-Glo growth, 24 h | AID 1347073, 2019 | hit rate 0.45% among 45,000 | Potency, µM (highest dose often 46.1 µM), actives largely listed as activators; active = well fitted activation curve with a large enough effect; note: 0% is about no effect; nearly all actives have a fitted effect of over 55% in size
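TDP-43-expressing yeast, pregrown in raffinose, seeded at OD600 0.02 in galactose medium with compound for 24 hr at 30 deg C. Growth read by BacTiter-Glo luminescence, so rescue of toxicity appears as activation.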
* = called active by the depositor; i = inactive. Potency is the fitted concentration of half-maximal effect.

SMILES	TDP-43 tox inh
CCCNC(=O)c1cc(C2CCCN(C(=O)C3CCCCC3)C2)on1 (stereo not drawn)	i
CC(C1CC2CCC1C2)N1CC(O)=C(c2nc3ccccc3[nH]2)C1=N (stereo not drawn)	i
Cc1ccccc1C(=O)N(Cc1sccc1C)C1CCS(=O)(=O)C1 (stereo not drawn)	i
Cc1ccc(NC(=O)C2CCCN(c3nnc(-n4c(C)ccc4C)s3)C2)c(C)c1 (stereo not drawn)	i
NC(=O)C1(N2CCCCC2)CCN(C(=O)Nc2ccc(Cl)c(Cl)c2)CC1	i
Clc1ccc(-c2cnc3ccccc3n2)cc1	i
CN=c1scc(-c2ccccc2F)n1/N=C/c1ccc[nH]1	i
COc1cccc(/C=N/NC(=O)c2nc(-c3ccccc3)cc(-c3ccccc3)n2)c1O	12.6µM*
CCC(=O)N1CCc2cc(S(=O)(=O)Nc3ccccc3C)ccc21	i
N/C(=N\OC(=O)CC1CCCCC1)c1ccc([N+](=O)[O-])cc1	17.8µM*
O=C(COc1c(F)c(F)c(C(F)(F)F)c(F)c1F)Nc1ccc(N2CCOCC2)c(Cl)c1	12.6µM*
C/C(=N\Nc1cccc(C(=O)O)c1)c1ccc(Cl)s1	i
Cc1cccc(C2c3[nH]c4ccccc4c3CCN2Cc2ccc(C)s2)n1 (stereo not drawn)	i
CCOC(=O)C(CC)n1nc(C)c2c(C)n(-c3ccc(C)cc3)nc2c1=O (stereo not drawn)	i
O=C(CCl)Nc1cccc(-c2cnc3ccccc3n2)c1	12.6µM*
CCNC(=O)C1(C)CCN(Cc2cccc(C(F)(F)F)c2)C1 (stereo not drawn)	i
O=C(NCCN1CCN(c2cccc(Cl)c2)CC1)C1COc2ccccc2C1 (stereo not drawn)	i
Cc1ccccc1OCC(=O)OCn1nnc2ccccc2c1=O	i
COCCNC(=S)N/N=C(\C)c1cccc(C(F)(F)F)c1	i
CC(=O)Nc1ccc(NC(=O)C2Cc3c(-c4cccc(C(C)=O)c4)ccnc3O2)cc1 (stereo not drawn)	i
CC1(c2ccc(Cl)cc2)CC(C)(C)N(C(=O)c2cccc(F)c2)c2ccccc21 (stereo not drawn)	i
CC1(C(=O)NS(=O)(=O)C2CC2)CCN(C(=O)c2cc3ccccc3s2)C1 (stereo not drawn)	i
CC(C)(C)c1n[nH]c(=S)n(/N=C/c2cccs2)c1=O	i
CCOc1ccc(OCC)c(NC(=O)c2ccc(-c3ccccc3)s2)c1	i
CCc1nc2ccc(C(=O)N(C)CCN(C)C)cn2c1N(C)Cc1cc2ccccc2s1	i
SMILES	TDP-43 tox inh
CCc1ccc(/C=N\n2cnnc2)cc1	i
Cc1ccc(CN(C(=O)COc2ccc(C)c(C)c2)C2CCS(=O)(=O)C2)o1 (stereo not drawn)	i
COc1ccc(CNC(=O)C2CCN(c3nnc(-n4c(C)ccc4C)s3)CC2)c(OC)c1	i
CCCC(=O)N1CCCC(c2cc(C(=O)NCc3cccnc3)no2)C1 (stereo not drawn)	i
COc1ccc(-c2nc(CNS(=O)(=O)c3ccc(F)cc3)cs2)cc1	i
CCCNS(=O)(=O)c1ccc(CCC(=O)Nc2ccc3c(c2)OCCO3)cc1	i
Cc1ccc(CC2(C)C(=O)Nc3c(Cl)cccc32)cc1 (stereo not drawn)	8.91µM*
CCCc1nnc2c(N(C)S(=O)(=O)c3ccc(C)cc3)nc3ccccc3n12	i
Cc1cc(C)c(S(=O)(=O)N2CCN(C(=O)c3cc4ccccc4o3)CC2)c(C)c1	i
CC(C)N1CCC1(C)C(=O)Nc1cccc(C#N)c1 (stereo not drawn)	i
COc1cccc(-n2nnnc2SCC(=O)NC2CCCCC2)c1	i
COc1ccc(NS(=O)(=O)c2cc(NC(=O)COc3ccccc3)ccc2N2CCOCC2)cc1	i
Cc1ccccc1-c1cnc(C(O)c2c(C)cccc2C)[nH]1 (stereo not drawn)	i
CN(C)C(=O)c1cn(-c2ccccc2)nc1-c1cccc([N+](=O)[O-])c1	i
COc1ccc(-n2nc(C(=O)NCC(=O)N3CCN(Cc4ccccc4)CC3)c3ccccc3c2=O)cc1OC	i
Cc1ccc(NC(=O)Nc2ccc(F)c(Cl)c2)cc1	i
Cc1ccccc1Cn1c(=O)n(CCC(=O)NCc2ccco2)c(=O)c2sccc21	i
O=C(Nc1ccc(C(O)c2ccccc2)cc1)[C@@H]1O[C@H](CO)[C@@H](O)[C@H]1O (stereo partly drawn)	i
O=C(NCC1CCN(C(=O)c2c(F)c(F)c(F)c(F)c2F)CC1)c1c(F)c(F)c(F)c(F)c1F	17.8µM*
Cc1ccc(-c2noc(-c3nnn(CC(=O)Nc4cccc(C(F)(F)F)c4)c3N)n2)cc1	i
Cc1cc2c(c(SCC(=O)NCc3ccccc3Cl)n1)C(=O)OC2	i
C[C@H](NC(=O)CCCn1nnc2ccccc2c1=O)C(=O)O	i
O=C(c1cccc([N+](=O)[O-])c1)c1ccc2c(c1)OCCOCCOCCO2	i
COCCNC(=O)Cn1c(=O)n(CCCCCC(=O)NCc2ccccc2Cl)c(=O)c2sccc21	i
CN(CC1COc2ccccc2O1)C(=S)Nc1ccccc1F (stereo not drawn)	11.2µM*
SMILES	TDP-43 tox inh
Cc1ccc(OCCC(=O)Nc2ccc(F)c(F)c2)cc1	i
c1ccc(-c2cc3nc(NCc4cccs4)ccn3n2)cc1	i
O=S(=O)(NCCC(c1ccc(F)cc1)c1ccco1)c1ccccc1 (stereo not drawn)	17.8µM*
Clc1nc2ccccc2nc1-c1ccccc1	i
CC(=O)NC(c1ccccc1)c1nc(-c2ccccc2)cs1 (stereo not drawn)	i
CCn1c(C)nc2cc(C(=O)N/N=C/c3cccc(OC)c3O)ccc21	i
CC1(C(=O)NS(=O)(=O)c2cccc(Cl)c2)CCN1C(=O)Cc1ccc(Cl)cc1Cl (stereo not drawn)	i
Cc1nn(CC(=O)NCc2ccccc2Br)c(=O)c2cc3occc3n12	i
Nc1c(O)ccc2c1C(=O)c1ccccc1C2=O	i
COc1ccccc1C(NC(=O)C1CCN(CCOc2ccccc2)CC1)c1ccccn1 (stereo not drawn)	i
CCOc1ccc(S(=O)(=O)NCC2CCCO2)cc1NC(=O)c1ccccc1F (stereo not drawn)	i
CC(NS(=O)(=O)c1ccc2c(c1)OCCO2)c1ccccc1 (stereo not drawn)	i
O=C(Nc1ccc(N2CCOCC2)cc1)c1ccc(Br)o1	i
COc1cccc(C(C)(O)c2nc(-c3ccc(OC)nc3)cs2)c1 (stereo not drawn)	17.8µM*
CC(C)(C)c1ccc(CC(=O)N2CCC2(C)C(=O)NS(=O)(=O)c2cccc(F)c2)cc1 (stereo not drawn)	i
COc1cccc(N2CCN(C(=O)c3ccc(CS(=O)c4ccc(C)cc4)o3)CC2)c1 (stereo not drawn)	i
CC1=NN(C(N)=S)C(=O)C1N=Nc1ccc([N+](=O)[O-])cc1 (stereo not drawn)	i
O=C(NC(=S)Nc1ccccc1)c1ccc(-c2ccccc2)cc1	i
COc1ccc(-c2cc(C(=O)Oc3cccc(C)c3C)c3ccccc3n2)cc1	i
Cc1cc(Cl)ccc1OC(C)C(=O)Nc1ccc([N+](=O)[O-])cn1 (stereo not drawn)	22.4µM*
CCOc1ccccc1NC(=O)Cn1cnc2c1c(=O)n(C)c(=O)n2C	i
O=C(Nc1ccc(C(=O)O)cc1)/C(=C\c1ccccc1)NC(=O)c1ccccc1	i
Cc1ccc(-c2csc3nc[nH]c(=S)c23)cc1	14.1µM*
CC(=O)c1ccc(C(=O)N2CCc3c([nH]c4ccccc34)C2c2cccc(C)n2)s1 (stereo not drawn)	12.6µM*
COc1ccc(-c2nc(CNS(=O)(=O)c3cccc(F)c3)cs2)cc1	15.8µM*
